In PubChem BioAssay (NCI):
This is part of a sample that, as a whole, favours compounds with a hit. Of some 83,000 tested, about 20% had one in any assay.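 Values shown are percent growth following 48 h exposure of cells in 96-well plates to a single concentration of compound; below 10 was considered active.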 Activity calls are given as the source filed them.

Experiments:
Assay in all cases: NCI-60 one-dose screen, 48 h (100 = growth as untreated, 0 = no growth, -100 = all killed)
Conditions in all cases: 10 µM unless noted
NCI/ADR-RES ovarian = system: NCI/ADR-RES ovarian
T-47D breast = system: T-47D breast
BT-549 breast = system: BT-549 breast
MDA-MB-435 melanoma = system: MDA-MB-435 melanoma
SW-620 colon = system: SW-620 colon
MCF7 breast = system: MCF7 breast
HCT-116 colon = system: HCT-116 colon
HCC-2998 colon = system: HCC-2998 colon
KM12 colon = system: KM12 colon

Measured: growth

COC(=O)[C@H](C[C@H](Cc1ccccc1)NC(=O)c1csc([C@@H](C[C@H](C(C)C)N(C)C(=O)[C@@H](NC(=O)[C@H]2CCCCN2C)C(C)C)OC(C)=O)n1)NC(=O)OCc1ccccc1
inactive: T-47D breast 74.1% [8.5 µM] | SW-620 colon 25.4% [8.5 µM] | MCF7 breast 29.4% [8.5 µM] | HCC-2998 colon 20.4% [8.5 µM]
active: NCI/ADR-RES ovarian 8.51% [8.5 µM] | BT-549 breast -34.2% [8.5 µM] | MDA-MB-435 melanoma -33% [8.5 µM] | HCT-116 colon -4.29% [8.5 µM] | KM12 colon 3.13% [8.5 µM]

Fc1cccc(NCOOC2(OOCNc3cccc(F)c3)CCCCC2)c1
inactive: NCI/ADR-RES ovarian 77.8% | T-47D breast 86.8% | BT-549 breast 102% | MDA-MB-435 melanoma 101% | SW-620 colon 104% | MCF7 breast 88.8% | HCT-116 colon 87.3% | HCC-2998 colon 105% | KM12 colon 94.6%

O=[N+]([O-])c1cc([N+](=O)[O-])c(Nn2c3ccccc3c3ccccc32)c([N+](=O)[O-])c1
inactive: SW-620 colon 11.1%
active: NCI/ADR-RES ovarian 7.52% | T-47D breast -17.3% | BT-549 breast -27.4% | MDA-MB-435 melanoma 0.936% | MCF7 breast 2.34% | HCT-116 colon -10.1% | HCC-2998 colon 1.54% | KM12 colon 4.34%

CCOC(=O)[C@@H](C)C[C@H](Cc1ccccc1)NC(=O)c1csc([C@@H](C[C@H](C(C)C)N(C)C(=O)[C@@H](NC(=O)[C@H]2CCCCN2C)C(C)(C)C)OC(C)=O)n1
inactive: T-47D breast 62.7% | SW-620 colon 26.2% | MCF7 breast 13.8%
active: NCI/ADR-RES ovarian 6.69% | BT-549 breast -27.2% | MDA-MB-435 melanoma -66.4% | HCT-116 colon 2.35% | HCC-2998 colon -2.49% | KM12 colon 3.85%

COC(=O)[C@H](Cc1ccccc1)NNC(=O)c1csc([C@@H](C[C@H](C(C)C)N(C)C(=O)[C@@H](NC(=O)[C@H]2CCCCN2C)C2CC2)OC(C)=O)n1
inactive: NCI/ADR-RES ovarian 32.9% | T-47D breast 37.7% | SW-620 colon 24.4% | MCF7 breast 16.3% | HCC-2998 colon 10.8%
active: BT-549 breast -0.476% | MDA-MB-435 melanoma -55.8% | HCT-116 colon 1.19% | KM12 colon 5.13%

COC(=O)[C@@H](C)C[C@H](Cc1ccccc1)NC(=O)c1csc([C@@H](C[C@H](C(C)C)N(C)C(=O)[C@@H](NC(=O)CN(C)C)C2CC2)OC(C)=O)n1
active: BT-549 breast -21.1% | MDA-MB-435 melanoma 0.597% | HCT-116 colon 3.84% | KM12 colon 7.64%
inactive: NCI/ADR-RES ovarian 54.7% | T-47D breast 72.8% | SW-620 colon 35.8% | MCF7 breast 17.7% | HCC-2998 colon 16%

COc1ccc(/C=C\c2cc(OC)c(OC)c(OC)c2)cc1OCC(=O)Nc1nc2ccc(F)cc2s1
inactive: NCI/ADR-RES ovarian 20.2% | T-47D breast 38.3% | BT-549 breast 53.7% | MDA-MB-435 melanoma 15.5% | SW-620 colon 42.4% | MCF7 breast 17.1% | HCT-116 colon 17.5% | HCC-2998 colon 72% | KM12 colon 42.1%

C/C(=C\c1ccn(-c2ccc(N)cc2C(F)(F)F)n1)[C@@H]1C[C@@H]2O[C@]2(C)CCC[C@H](C)[C@H](O)[C@@H](C)C(=O)C(C)(C)[C@@H](O)CC(=O)O1
active: NCI/ADR-RES ovarian 1.74% | MDA-MB-435 melanoma -61.7%
inactive: T-47D breast 39.1% | BT-549 breast 27% | SW-620 colon 23.9% | MCF7 breast 16.4% | HCT-116 colon 12.1% | HCC-2998 colon 14.1% | KM12 colon 11.4%

CC(=O)Nc1ccc(NC(=O)c2ccc([As](O)O)cc2)cc1
inactive: NCI/ADR-RES ovarian 101% | T-47D breast 48.3% | BT-549 breast 113% | MDA-MB-435 melanoma 99.8% | SW-620 colon 87.9% | MCF7 breast 85% | HCT-116 colon 101% | HCC-2998 colon 112% | KM12 colon 124%

[Au+].[N-]=C=O.c1ccc(CN2[CH-]N(Cc3ccccc3)C(c3ccccc3)=C2c2ccccc2)cc1
inactive: NCI/ADR-RES ovarian 109% | T-47D breast 52.4% | BT-549 breast 89.8% | MDA-MB-435 melanoma 101% | SW-620 colon 89.6% | MCF7 breast 46.1% | HCT-116 colon 67.6% | HCC-2998 colon 79.9% | KM12 colon 90.4%

CN1CC(=O)N(O)C1(C)c1cccnc1 (stereo unspecified)
inactive: NCI/ADR-RES ovarian 104% | T-47D breast 93.4% | BT-549 breast 95.7% | MDA-MB-435 melanoma 97.4% | SW-620 colon 111% | MCF7 breast 98.7% | HCT-116 colon 102% | HCC-2998 colon 98.7% | KM12 colon 108%

CCn1c2ccccc2c2cc(C(=O)c3ccc(C)c4ccccc34)ccc21
active: NCI/ADR-RES ovarian 6.35% | MDA-MB-435 melanoma -34.1%
inactive: T-47D breast 53.6% | BT-549 breast 21.9% | SW-620 colon 11.8% | MCF7 breast 14.4% | HCT-116 colon 12.1% | HCC-2998 colon 29.6% | KM12 colon 13.4%

C[C@@]12CC=C3c4nc(Nc5cccc(O)c5)sc4CC[C@]3(C)[C@H]1CC[C@]1(C)C(=O)CC[C@@H]21
active: T-47D breast -8.55% | SW-620 colon -4.13% | MCF7 breast -25.9% | HCT-116 colon -23.7%
inactive: NCI/ADR-RES ovarian 78.9% | BT-549 breast 17.4% | MDA-MB-435 melanoma 42.6% | HCC-2998 colon 81.5% | KM12 colon 34.7%

Cc1cc(N(CCCl)CCCl)ccc1C=Nc1cccnc1
inactive: NCI/ADR-RES ovarian 71.6% | T-47D breast 45.3% | BT-549 breast 86.9% | MDA-MB-435 melanoma 101% | SW-620 colon 85.3% | MCF7 breast 36.5% | HCT-116 colon 77.6% | HCC-2998 colon 90.7% | KM12 colon 102%
